From PubChem
TEAD-YAP block – TEAD-YAP interaction inhibition, primary screen, TEAD-YAP interaction inhibitor project, luminescence, HEK-TIYL cells | TEAD-Gal4/YAP UAS-luciferase luminescence | inhibition, % at 9.12 µM | 640,000 compounds, 1.4% hits | AID 1259422, 2018; in the data active = inhibition above about 32%
FBW7 act – FBW7 E3 ligase activators, primary screen, biochemical, AlphaScreen, human; normalized activity (activation), % at 26.1 µM; AlphaScreen FBW7–phospho-cyclin E peptide binding, activator screen; 650,000 compounds, 0.13% hits; F-box/WD repeat-containing protein 7 (Homo sapiens), Q969H0; in the data active = normalized activity above about 1.9%;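 also: purified mutant Fbw7 with reduced substrate affinity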
GPR151 activ – activators of human GPR151, primary screen, cell-based, PathHunter beta-arrestin, luminescence. G-protein coupled receptor 151 (Homo sapiens), Q8TDV0. AID 1508602, 2020. 650,000 compounds, 1% hits. PathHunter beta-arrestin GPR151 cells. activation, % at 11.2 µM; in the data active = activation above about 4.9%
MITF primary – MITF inhibitors, primary screen, biochemical, AlphaScreen, human; Microphthalmia-associated transcription factor (Homo sapiens), O75030; AlphaScreen MITF homodimerization, bead proximity signal; inhibition, % at 2.6 µM; 650,000 compounds, 0.91% hits; in the data active = inhibition above about 50%
Target sequence (O75030 whole entry, looked up): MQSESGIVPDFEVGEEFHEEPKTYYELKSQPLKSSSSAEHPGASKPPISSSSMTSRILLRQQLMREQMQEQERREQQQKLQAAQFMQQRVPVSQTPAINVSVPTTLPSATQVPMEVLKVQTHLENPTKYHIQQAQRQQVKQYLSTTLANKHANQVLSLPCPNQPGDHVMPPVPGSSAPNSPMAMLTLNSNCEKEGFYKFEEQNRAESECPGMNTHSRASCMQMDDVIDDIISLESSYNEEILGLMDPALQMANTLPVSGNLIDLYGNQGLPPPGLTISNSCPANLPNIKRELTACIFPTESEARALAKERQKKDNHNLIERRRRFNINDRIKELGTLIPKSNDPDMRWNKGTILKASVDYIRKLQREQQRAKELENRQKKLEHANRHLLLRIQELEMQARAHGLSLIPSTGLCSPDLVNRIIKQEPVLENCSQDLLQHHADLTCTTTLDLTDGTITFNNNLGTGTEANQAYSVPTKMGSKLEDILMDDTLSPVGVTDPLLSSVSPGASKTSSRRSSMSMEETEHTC
GPR151 conf act – GPR151 activators, triplicate retest, confirmation, cell-based, PathHunter beta-arrestin, luminescence | shares compounds with GPR151 activ | GPR151 PathHunter beta-arrestin cells, 90 min; % of EA-reagent control over plate median | activation, % at 11.2 µM | 6,700 tested, under 10 active | AID 1508609, 2020;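 active = mean percent activation across replicates above the confirmation screen cutoff of 4.91%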
GPR119 ag – GPR119 activators in beta-arrestin cells, counter-screen for GPR151 activator project, cell-based, PathHunter beta-arrestin, luminescence, triplicate; 90 min; 0 = compound-well median, 100 = enzyme-acceptor control; shares compounds with GPR151 activ; 6,700 compounds, 0.3% hits; activation, % at 11.2 µM; AID 1508611, 2020;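 active = mean percent activation in the counterscreen above 29.09%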;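 also: counterscreen on off-target GPR119 to flag nonselective hits from the GPR151 activator screen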
Of the large screens only hits and unclear results are named; the others gave an inactive call (follow-up assays come after a bar, where shown); ! = a repeat was not active. Most compounds without a hit are left out; they make up all but 3.5% or so of the library.

CCc1ccccc1N(C)C(=O)c1cc2cc(OC)ccc2oc1=O	GPR151 activ 5.9 | GPR151 conf act inactive | GPR119 ag inactive
c1ccc(-n2nnnc2NCC2COc3ccccc3O2)cc1 (stereo not drawn)	GPR151 activ 5.1 | GPR151 conf act inactive | GPR119 ag inactive
O=S1(=O)CCC(NS(=O)(=O)c2ccc(S(=O)(=O)NC3CC3)cc2)C1 (stereo not drawn)	GPR151 activ 5.2 | GPR151 conf act inactive | GPR119 ag inactive
O=C(Nc1cccc2cccnc12)c1cc2ccccc2oc1=O	none
COc1ccc(NC(=O)COc2ccc(C)cc2C)c(OC)c1	GPR151 activ 7.9 | GPR151 conf act inactive | GPR119 ag inactive
CCC(C)(C)C1CCC(NC(=O)C(=O)Nc2ccccc2)CC1 (stereo not drawn)	GPR151 activ 6.3 | GPR151 conf act inactive | GPR119 ag inactive
CCc1cccc(NS(=O)(=O)c2ccc3c(c2)n(C)c(=O)n3C)c1	none
Cc1ccc(-c2csc(N3C(=O)CNC3=S)n2)cc1	GPR151 activ 5.7 | GPR151 conf act inactive | GPR119 ag inactive
O=C(O)COc1ccc(NC(=O)C(c2ccccc2)c2ccccc2)cc1	GPR151 activ 4.9 | GPR151 conf act inactive | GPR119 ag inactive
CC1(C)CC(=O)C2=C(C1)N(c1ccccc1F)C(N)=C(C#N)C2c1ccsc1 (stereo not drawn)	none
COCCCNC(=O)C(C)n1c2ccccc2c2nc(=O)cc(C)n21 (stereo not drawn)	none
N#CC1=C(N)N(c2ncn[nH]2)C2=C(C(=O)CCC2)C1c1ccc(Br)cc1 (stereo not drawn)	none
CC(C)c1ccc(NC(=O)c2ccc(NCCc3ccccc3)c([N+](=O)[O-])c2)cc1	none
CCN(CC)C(=O)C1CCCN(c2nc(NCCOc3ccccc3)c3ncn(-c4ccsc4)c3n2)C1 (stereo not drawn)	none
N/C(=N\OC(=O)CCC1CCCC1)c1ccc(Cl)cc1	GPR151 activ 6.0 | GPR151 conf act inactive | GPR119 ag inactive
Cc1cc2ccccc2n1CCNC(=O)c1ccc(Br)cc1	GPR151 activ 5.0 | GPR151 conf act inactive | GPR119 ag inactive
Cn1c(=O)c2c(nc3n(Cc4ccco4)c(-c4ccc(Br)cc4)cn23)n(C)c1=O	none
CC(C)(C)c1ccc(-c2ccc(OCCN3CCOCC3)nc2)cc1	TEAD-YAP block 58, GPR151 activ 5.8 | GPR151 conf act inactive | GPR119 ag inactive
COc1cccc(CC(=O)NCC2COc3ccccc3O2)c1OC (stereo not drawn)	none
COc1cc(CN2CCCCCCC2)cc(OC)c1O	none
COc1ccc2nc(Cl)c(C3CC(c4ccc(Cl)cc4)=NN3C(=O)CCCC(=O)O)cc2c1 (stereo not drawn)	none
CC1=CC(C)C(CNCCN2CCNCC2)C(C)C1 (stereo not drawn)	GPR151 activ 4.9 | GPR151 conf act inactive | GPR119 ag inactive
CC1(C)C2CC[C@]3(C)C(C(=O)C=C4[C@@H]5C[C@@](C)(C(=O)O)CC[C@]5(C)CC[C@]43C)[C@@]2(C)CC[C@@H]1OC(=O)CCC(=O)O (stereo partly drawn)	GPR151 activ 5.2! | GPR151 conf act inactive | GPR119 ag inactive
C#CCCCO/N=C1\C[C@@H](O)[C@@H](O)[C@@H]2[C@@H]3C(=O)N([C@@H](C)c4ccccc4)C(=O)[C@@H]3CC[C@H]12	GPR151 activ 9.5 (no result: TEAD-YAP block) | GPR151 conf act inactive | GPR119 ag inactive
Cc1ccc(S(=O)(=O)N2CCCOC2CNC(=O)C(=O)NC2CC2)cc1 (stereo not drawn)	none
CC1(C)C(=O)OC(c2ccccc2)C2(CCCC2)C1=O (stereo not drawn)	GPR151 activ 6.0 | GPR151 conf act inactive | GPR119 ag inactive
CCOc1cccc2cc(-c3csc(Nc4ccccc4Cl)n3)c(=O)oc12	none
Cc1ccc(-c2nnn(CC(=O)NCCc3c[nH]c4ccccc34)n2)cc1	none
COC(=O)c1[nH]ncc1Br	GPR151 activ 6.1 | GPR151 conf act inactive | GPR119 ag inactive
O=C(c1cccc(Nc2nccc(-c3ccc4nc(C5CC5)[nH]c(=O)c4c3)n2)c1)N1CCCC1	none
CCOC(=O)c1c(NC(=O)CSc2nc3ccccc3[nH]2)sc2c1CCCC2	GPR151 activ 6.3 | GPR151 conf act inactive | GPR119 ag inactive
CCCN(CCC)C(=O)c1cc(-c2ccco2)[nH]n1	GPR151 activ 5.2 | GPR151 conf act inactive | GPR119 ag inactive
